The whole screen tested about 53,000 sequences, of which about 3,700 (7%) were called active. Shown is part of a subset that was picked to be rich in actives. Unmarked numbers belong to inactive results.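 The calls were made as follows: active = gene knockdowns whose robust z-score for IL-1 alpha signal is at least 2 or at most -2, so actives lie on both sides; inactive = the rest.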

This assay in a line: Components of the Cytosolic LPS Sensing Pathway: Gene Identification via Genome-wide siRNA Screen.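 Also: robust z of the log signal after scaling to non-targeting control siRNA wells of the plate.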 To be noted: RAW264.7 macrophages, IL-1a HTRF, actives lie on both sides, screened at 100 nM (by protocol), cells primed 5 h with Pam3CSK4 first. A digest of the protocol: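 Mouse macrophage line RAW264.7 is transfected with siRNA (100 nM final), grown 48h, primed with TLR ligand Pam3CSK4 5 h and given intracellular LipidA 24 h. IL-1a in supernatant is read by HTRF and viability by luminescence.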
(In general: TR-FRET usually uses a lanthanide donor and a delayed reading to cut background.)
Consider GGUGUAAGAACUUCAAGUUTT against Tlr9, for which the z-score is 0.199. With GCCACGGGUAUAUCUAUAGTT against Tigd4, the z-score is -0.296. GGAGAAGGUUUUGAUGUGGTT against Drg1: the z-score is -1.31. With GGUCUCAAUCAGAGUUACATT against Zfp324 the figure was -0.936; with GCUGUCAAAUUAACCUGUGTT against Spin2c, -2.31 (active); with CCAGUACUCGUUUCACUUATT against Mrpl15, 0.374. With GGACAUAUUUCCAACAUGUTT against Mob3b the figure was -1.34; with GGAAUAUUGGUUGUGAUGATT against Ralb, -0.197. With GGAACAACUCCUGUUCCCATT against Obscn the figure was 1.85; with CGUGGAAGCUGUGUUAUCUTT against Il34, -0.112; with CCUCCUUUGGACAACGGGUTT against Cyp7a1, -1.34.

As for CCAGCAUCUACUGUCUGACTT against Sstr1, the z-score is 4.2 (active). For GCAAGGAAAAUCUAUACCGTT against Rgs2, the z-score is -0.954. The figure for GGACAGCAGUAAAUAUACUTT against Coq3 is 0.423; for GGCUGUUUGGCUUGUUUAATT against Golga7 it is 1.82. On to GGAACUAGAAGAAAUGUUATT against Mrps9, for which the z-score is 0.768. Regarding GCUACUGACCAUUCUAACUTT against Tmem198b, the z-score was 0.264.

As to GCCAAAUGUGCGUCAUCUATT against Zdhhc25, the z-score is -2.54 (active).

For GGUUAAAGGAGCAGUCUAUTT against Dbn1, the z-score is 0.636.

As for GCGAUCACUUUUCAAGUUUTT against Rnf139, the z-score is 0.0177. With CCAAAUUGUCUCUUCUAACTT against Dnah1 the figure was 0.0269; with GGGAAAUGUUGUAGUAGAUTT against Rars2, 0.535; with GGCCUACCUUACCCUAAGATT against Adam32, 0.513. For the sequence GGUCUUCAACCCUGUUUGGTT against Gpsm3, the z-score was 0.329. With GGAUGCUUGUGCAAAGAUGTT against Anks1b the figure was 0.862; with GGUUUGGUGUCAGGUGACATT against Olfr1181, -2.05 (active). The figure for GCUCUUGCUACUUUUUUCUTT against Olfr823 is -0.108; for CCCUAAAAGACAAAGUGCUTT against Cmtm3 it is 0.877. Take UCUUUGGCAACACUACCAUTT against Olfr1386: the z-score was 0.366. For the sequence GGAGAUAAAAAUCCAAGCATT against Stx19, the z-score was 0.274. With GGAUUAUGUAGAGGCCCAATT against Gngt2 the figure was -2.63 (active). GCACGAAGGUCGUUAUUAUTT against Wls: the z-score is -0.28.

For the sequence GGUAGCUCUGAGACAAUUCTT against Pkhd1l1, the z-score is 0.857.

GGUGGUUGUUAUUGAAAAGTT against Mical3: the z-score was 1.34. GGAUGUAAGGCCUUUUUUATT against Esr2: the z-score was 0.676. CGGGUGCCGGAAAGUUUAUTT against Klf7: the z-score was 2.84 (active). With GGGCCAAUGAUGGACUUCCTT against Syp the figure was 0.33; with CGUGAAGAUUCUUAAGGCGTT against Ppil1, 0.716; with GGAAACAUCUUGUUGAAGATT against BC106179, 0.361. Regarding GGCGCACACUUUCACCUAATT against Tmem170, the z-score is 0.194. With GGGAUUUUGUGAUGUCCGCTT against Mmp23 the figure was 0.422; with GGUCGACAUUUUGAAGGAGTT against Fthl17e, -2.63 (active); with GCUCAUACCUAUCUCAAGGTT against Tnfsf9, 0.365. The figure for CGGCUUAUGAGUUAAAGACTT against Rad51b is -1.03; for “GGAUUUCAGCGAAGUGUACTT against Mapk11” it is -0.395.

With CGACCUGCUCUCAUAGCUUTT against Sycn, the z-score was -0.702.

Take GGUGAUCCUCAUAUUGGCCTT against Npy2r: the z-score is -0.521.

Regarding GGGAUUCUCCAAAAGGAAGTT against Arhgap6, the z-score is 0.856. GGCAGUAAGAACUACUAAATT against Ric1: the z-score was 2.65 (active). The figure for GCUAUUUAGUUAGUUGUGUTT against Acbd3 is 0.334; for GGAUGAAGAACUGACUCCGTT against Mboat2 it is -0.108; for GGAUGAAGAGAAAGUUCUATT against Mak it is 2.49 (active).

CCUCGAUAGGUUAGUGACATT against Fdxacb1: the z-score was -0.731. The figure for CCUGCAAAUGAUACCACCGTT against Olfr734 is -0.402; for GGCACCAUAGAUGUUUGAGTT against Cyp4f16 it is -1.34.

GUGUAUCCCAGGCUAUCACTT against Vmn1r19: the z-score was -1.17. For GGUUAAUAUUAGCAUCGUCTT against Zdhhc23, the z-score was 0.908. Consider GGCUGCACAAAGAUGUUCATT against Yy1, for which the z-score is 2.46 (active). With GGAAAAUGCUGUCCAGUGGTT against Rdh11 the figure was -0.858; with CGGUUUCUUACCAGCAAUUTT against Mgmt, -0.237. The figure for GGACAGCAGUUUUUACUAGTT against Mllt10 is 0.907. For GCCUGAGUUAUGUUUAAAGTT against Pgam5, the z-score is 0.00362. The figure for GGCAUUUGUAAUUCCAGUUTT against Spata33 is 0.456; for “GGACUUCUUCUAUUUCAUATT against Fam20a” it is -0.986.

For GGCUGCUAUCAUGGAAUUATT against Ppp2cb, the z-score was 0.924. The figure for CCUUCUUUAUAGGUAUGACTT against Klhl36 is 0.91; for CCAGACGCGUAACUGCUACTT against Cox6b2 it is 3.26 (active); for GGACACAUUCGAAUGAACCTT against Mkrn2 it is 0.0809. With GGCUAAAGACCAGUAUUUGTT against Cdh7 the figure was 2.47 (active). With “GGAGAAACUGAAACAAGCUTT against Gpc4”, the z-score was 0.403.

For the sequence GGCCAACUAGGGUGUUUGUTT against Tsx, the z-score was 0.182.

For GGGCCAUUUUAGGUCCUUUTT against Rbm7, the z-score was 0.112. For the sequence GGGAAAACCGAAUAAAGAUTT against Ren2, the z-score is -1.51.

With GGUUAAAUGUCGUUUAUACTT against Rasa3, the z-score is 0.308. In the case of GGACUGACUGGAUUUUUCCTT against Adamts12, the z-score is -0.102. With GCCAUUGCUAUCCAUCGUGTT against Ddx39b the figure was -2.57 (active). With GGAUGCAGAAGCAACUUAATT against AA986860 the figure was 1.91; with GGCAUUGCAUUCUCACAUGTT against Gabarapl1, 0.319; with GGCUGGUCUCCAAACCCAATT against F13b, 0.229. With GGUACUAAAGAAAUAUCCCTT against Sirt7 the figure was 0.736. Consider GGUGAAGACUUCCAGAAGGTT against Reg3a, for which the z-score is -0.186. The figure for GGUCAUGAACCUCAUCAUCTT against Nckap1l is -0.552; for GUCUAUCUUCAGCACAAACTT against Klrc3 it is 2.12 (active); for GGUAUUCAGUAUUUUGACUTT against Olfr196 it is 1.56. The figure for GCUUCACUCCACCUUUCAGTT against Prkcg is 0.767. For GGCUAGCAGGAUCAGCAUCTT against Rnf212, the z-score was 0.617. For GGAACAGUUCAAGUGAAGCTT against Sertad2, the z-score was -0.0174.

With CCAUGUACCAGAUUAAGUATT against Krt8, the z-score was 1.16. As for GUCACUGAAUUUCUCCUCUTT against Olfr104-ps, the z-score was -2.28 (active). The figure for GCUGGAAUAUAGGAAUGUCTT against Pex11g is -0.0512. Turning to GGACCAUGAGGGAAUACAGTT against Bdkrb2, the z-score was 4.91 (active). With GGCAGAAAAGAUAGCAUCUTT against Cops4, the z-score is 0.413. With GGGAAGAAGCUAAAGAAGATT against Wipf1 the figure was 1.44; with GGUAUUAUCUGCAUGGGCATT against Mkrn3, 0.273.

Regarding GGUACAACAGACUAUGCAATT against Snai1, the z-score is 0.886. Turning to GGAAGCUUCAGGAGUAUAUTT against Sdc2, the z-score was -0.326. With GCACCUGAUUAAGUUGCAUTT against Med15 the figure was -2.11 (active); with GGAACUCUGUGGGUGAGAATT against Dock8, -1.46. Turning to GGACAAAAGACUUGAAUUUTT against Alox15, the z-score is 1.86. GGAGCUGUCUCUACGAAACTT against Myoz3: the z-score is 1.27. Consider GGACGGUAACAACUACAAUTT against Polg, for which the z-score was 1.63. For the sequence GGGAGAAACGCAUCUUAUCTT against Ngly1, the z-score was 2.38 (active). For the sequence GCACACCCAAUGCUCUAAGTT against Nprl3, the z-score is 1.25. With GCGGUCCAUCAUCAAACUCTT against Rpap2 the figure was -1.3; with GGACAGAUACGUUAUCAAGTT against Il3, 1.31; with GGAUGUGAUCCUACUGACATT against Tmem208, 0.793. With GGAGGGCAGAUCUACGAUGTT against Aars the figure was 0.182.

(Values after PubChem BioAssay AID1508600 (Functional Genomics Laboratory (NCATS/FGL), 2020).)
